# Measurements as given in PubChem BioAssay (Tox21).
# Inconclusive results are not listed. Where a call stands in place of a potency, no number is given. Calls of active or inactive are those of the source. Unless noted, the call rests on the fitted dose curve.
# System: not listed separately
# Assay: cAMP Responsive Elements (CRE) small molecule antagonists, cell-based qHTS assay (AID 1963591; active means well fitted inhibition curve with a large enough effect in the signal ratio in the repeat runs, not every such curve was filed as active; the % refers to the signal ratio)
# Conditions: CRE-bla HEK293T, beta-lactamase FRET ratio; series mostly up to 92.4 µM
# Outline: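 Fluorescence intensity from cleaved LiveBLAzer B/G substrate (2 h, room temperature) quantified CRE-bla activity in HEK 293T cells exposed 3 h to compound with 0.25 uM final NKH477.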
row,SMILES,Potency
1,CN(C)CCN(Cc1ccccc1)c1ccccn1,inactive
2,O=c1[nH]c(=O)n([C@H]2C[C@H](O)[C@@H](CO)O2)cc1F,inactive
3,O=C1CCCc2c1cc1ccc3cccc4ccc2c1c34,inactive
4,CCC[C@@H]1C[C@@H](C(=O)N[C@@H]([C@H]2O[C@H](SC)[C@H](O)[C@@H](O)[C@H]2O)[C@@H](C)O)N(C)C1,inactive
5,CC(=O)/C=C/C=C1/C2CCC(C2)C1(C)C (configuration not stated),inactive
6,Cc1c(-c2ccccc2)oc2c(C(=O)OCCN3CCCCC3)cccc2c1=O,inactive
7,COc1cc(-c2ccc(=O)[nH]n2)ccc1OC(F)F,inactive
8,CCCCCCCCCCCCN1CCCCCC1=O,inactive
9,COc1ccc(S(=O)(=O)Nc2nnc(CC(C)C)s2)cc1,inactive
10,O=C(O)c1c2ccccc2cc2ccccc12,inactive
11,COc1ccc(/C=C/c2cc(OC)cc(=O)o2)cc1,inactive
12,CCCNC(C)C(=O)Nc1c(C)csc1C(=O)OC (configuration not stated),inactive
13,OCCCS,inactive
14,OCCCCCO,inactive
15,CC(=O)OCC(=O)[C@@]1(O)[C@H](OC(C)=O)C[C@H]2[C@@H]3CCC4=CC(=O)C=C[C@]4(C)[C@@]3(F)[C@@H](O)C[C@@]21C,inactive
16,NS(=O)(=O)c1ccc(C(=O)O)cc1,inactive
17,CC1=CC(C)C(C=O)C(C)C1 (configuration not stated),inactive
18,ClCCOCCOCCCl,inactive
19,CC(COc1ccccc1)NN (configuration not stated),inactive
20,CCCCNC(=O)NCCCC,inactive
21,CCOc1ccccc1OCC1CNCCO1 (configuration not stated),inactive
22,Cc1coc2ccccc2c1=O,inactive

# Target: Beta-2 adrenergic receptor (Homo sapiens) (UniProt P07550)
# Sequence (P07550 whole entry, looked up): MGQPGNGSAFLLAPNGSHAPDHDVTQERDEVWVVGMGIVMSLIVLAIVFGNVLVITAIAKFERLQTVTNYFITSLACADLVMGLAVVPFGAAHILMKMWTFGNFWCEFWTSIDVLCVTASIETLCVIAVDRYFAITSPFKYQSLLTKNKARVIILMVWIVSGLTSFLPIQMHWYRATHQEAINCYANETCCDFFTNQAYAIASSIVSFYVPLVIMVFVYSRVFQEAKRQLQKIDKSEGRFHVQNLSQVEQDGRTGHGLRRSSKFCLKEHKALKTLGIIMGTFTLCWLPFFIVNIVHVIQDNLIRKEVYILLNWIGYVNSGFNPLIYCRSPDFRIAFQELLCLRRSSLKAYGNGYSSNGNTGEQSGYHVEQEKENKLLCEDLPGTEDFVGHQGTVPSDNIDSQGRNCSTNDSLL
# Assay: Adrenergic beta2 receptor (ADRB2) small molecule antagonists, cell-based qHTS assay (AID 1963592); further: nearly all actives have a fitted effect of over 50% in size; further: potency means the concentration at half of the fitted maximal effect
# Conditions: CHO-ADRB2 cells, isoproterenol-stimulated cAMP HTRF ratio, 0.5 h; series mostly up to 92.4 µM
# Outline: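 Assay format: CHO-ADRB2 cells, 18-20hr seeding at 37C/5% CO2, then compound plus 1nM isoproterenol agonist mix for 0.5hr RT. Homogeneous time-resolved fluorescence cAMP detection after 1hr, expressed as 665/615 nm ratio.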
row,SMILES,Potency
1,CNCc1cc(F)ccc1Oc1ccc(Cl)c(Cl)c1,inactive
2,CN(C)CCN(Cc1ccccc1)c1ccccn1,inactive
3,O=c1[nH]c(=O)n([C@H]2C[C@H](O)[C@@H](CO)O2)cc1F,inactive
4,O=S(=O)(Oc1ccc(Cl)cc1)c1ccccc1,inactive
5,CCc1ncc(C)[nH]1,inactive
6,O=C1CCCc2c1cc1ccc3cccc4ccc2c1c34,inactive
7,CC(C)(C)CC(C)(C)c1ccccc1O,inactive
8,CCCCC/C=C\C/C=C\CCCCCCCC(=O)NC(C)c1ccccc1 (configuration not stated),inactive
9,Oc1ccc2c(c1)-c1ccccc1C2,inactive
10,CSC(=O)c1cccc2nnsc12,inactive
11,CCC[C@@H]1C[C@@H](C(=O)N[C@@H]([C@H]2O[C@H](SC)[C@H](O)[C@@H](O)[C@H]2O)[C@@H](C)O)N(C)C1,inactive
12,CC(=O)/C=C/C=C1/C2CCC(C2)C1(C)C (configuration not stated),inactive
13,Cc1c(-c2ccccc2)oc2c(C(=O)OCCN3CCCCC3)cccc2c1=O,inactive
14,CCN(Cc1cccnc1)C(=O)c1cccc(Cl)c1[C@]1(C)C(=O)N(Cc2ccc(OC)cc2OC)c2ccc(Cl)cc21,inactive
15,COc1cc(-c2ccc(=O)[nH]n2)ccc1OC(F)F,inactive
16,CCCCCCCCCCCCN1CCCCCC1=O,inactive
17,COc1ccc(S(=O)(=O)Nc2nnc(CC(C)C)s2)cc1,inactive

row,SMILES,Potency
1,O=C(O)c1c2ccccc2cc2ccccc12,inactive
2,Cc1cc(NC(=O)C(=O)O)cc(C)c1Oc1ccc(O)c2c1CCC2,inactive
3,CCOC(=O)C1=C(C)NC(C)=C(C(=O)OCC)C1c1ccccc1/C=C/C(=O)OC(C)(C)C,inactive
4,Cc1oc(-c2ccccc2)nc1CCOc1cccc2c1ccn2CCC(=O)O,inactive
5,O=C(CCCN1CCN(c2ccc(F)cc2)CC1)NC1c2ccccc2CSc2ccccc21 (configuration not stated),7.5 µM (active)
6,COc1ccc(/C=C/c2cc(OC)cc(=O)o2)cc1,inactive
7,CCCNC(C)C(=O)Nc1c(C)csc1C(=O)OC (configuration not stated),inactive
8,OCCCS,inactive
9,O=C(O)COc1ccc2ccccc2c1,inactive
10,OCCCCCO,inactive
11,CC(=O)OCC(=O)[C@@]1(O)[C@H](OC(C)=O)C[C@H]2[C@@H]3CCC4=CC(=O)C=C[C@]4(C)[C@@]3(F)[C@@H](O)C[C@@]21C,inactive
12,NS(=O)(=O)c1ccc(C(=O)O)cc1,inactive
13,O=C(O)C1(C(=O)Nc2ccc(Cl)cc2Cl)CC1,inactive
14,CC1=CC(C)C(C=O)C(C)C1 (configuration not stated),inactive
15,ClCCOCCOCCCl,inactive
16,CCc1c2c(nc3ccc(OC(=O)N4CCC(N5CCCCC5)CC4)cc13)-c1cc3c(c(=O)n1C2)COC(=O)[C@]3(O)CC,inactive
17,CC(COc1ccccc1)NN (configuration not stated),inactive

# Target: Beta-2 adrenergic receptor (Homo sapiens) (UniProt P07550)
# Assay: Adrenergic beta2 receptor (ADRB2) small molecule agonists, cell-based qHTS assay (AID 1963593);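 further: CHO cells stably overexpressing human ADRB2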
# Conditions: CHO-ADRB2 cells, cAMP HTRF, 30 min; series mostly up to 92.4 µM
# Outline: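 CHO cells stably over-expressing ADRB2 were plated overnight at 37C, then dosed with compounds plus a stimulation mix containing 100uM IBMX and 25uM Ro-20-1724 for 0.5hr at room temperature. cAMP was measured by HTRF competition, 1hr.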
row,SMILES,Potency
1,CNCc1cc(F)ccc1Oc1ccc(Cl)c(Cl)c1,inactive
2,CN(C)CCN(Cc1ccccc1)c1ccccn1,inactive
3,CCc1ncc(C)[nH]1,inactive
4,CCCCC/C=C\C/C=C\CCCCCCCC(=O)NC(C)c1ccccc1 (configuration not stated),inactive
5,CCC[C@@H]1C[C@@H](C(=O)N[C@@H]([C@H]2O[C@H](SC)[C@H](O)[C@@H](O)[C@H]2O)[C@@H](C)O)N(C)C1,inactive
6,CC(=O)/C=C/C=C1/C2CCC(C2)C1(C)C (configuration not stated),inactive
7,Cc1c(-c2ccccc2)oc2c(C(=O)OCCN3CCCCC3)cccc2c1=O,inactive
8,COc1cc(-c2ccc(=O)[nH]n2)ccc1OC(F)F,inactive
9,CCCCCCCCCCCCN1CCCCCC1=O,inactive
10,COc1ccc(S(=O)(=O)Nc2nnc(CC(C)C)s2)cc1,inactive
11,O=C(O)c1c2ccccc2cc2ccccc12,inactive
12,Cc1cc(NC(=O)C(=O)O)cc(C)c1Oc1ccc(O)c2c1CCC2,inactive
13,COc1ccc(/C=C/c2cc(OC)cc(=O)o2)cc1,inactive
14,OCCCS,inactive
15,OCCCCCO,inactive
16,CC(=O)OCC(=O)[C@@]1(O)[C@H](OC(C)=O)C[C@H]2[C@@H]3CCC4=CC(=O)C=C[C@]4(C)[C@@]3(F)[C@@H](O)C[C@@]21C,inactive
17,NS(=O)(=O)c1ccc(C(=O)O)cc1,inactive
18,CC1=CC(C)C(C=O)C(C)C1 (configuration not stated),inactive
19,ClCCOCCOCCCl,inactive
20,CCCCNC(=O)NCCCC,inactive
21,Cc1coc2ccccc2c1=O,inactive
